These results are taken from PubChem BioAssay AID493248 (Broad Institute, 2011).

Molecules are shown by their SMILES. Out of some 2,300 compounds screened, about 1,400 (61%) were called active. About 7% were inconclusive and are not listed. No rule for the calls is given here. The set was probably picked from earlier hits. The list is a sample of the results. Measured potencies and affinities stand elsewhere.

The assay deals with FAD-linked sulfhydryl oxidase ALR (Homo sapiens) (UniProt P55789). Kind of assay: inhibitors of human ALR sulfhydryl oxidase, dose response, biochemical, H2O2 detection, luminescence, cherry-pick (AID 493248). To be noted: purified ALR, DTT oxidation, H2O2 HRP-luminol luminescence; at 10 µM (top of the series).
Sequence of FAD-linked sulfhydryl oxidase ALR (Homo sapiens) (P55789 whole entry, looked up): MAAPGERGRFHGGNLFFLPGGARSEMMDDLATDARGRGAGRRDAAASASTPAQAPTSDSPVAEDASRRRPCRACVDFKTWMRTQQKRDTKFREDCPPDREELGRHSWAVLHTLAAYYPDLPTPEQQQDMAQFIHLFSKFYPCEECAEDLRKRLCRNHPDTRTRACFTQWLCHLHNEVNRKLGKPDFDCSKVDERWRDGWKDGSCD
For `Cc1cc(-c2ccccc2)nc2cc(C(=O)NCc3ccco3)nn12`, the activity change, negative = inhibition is -17.4%.
Next, `CCCc1nn2c(N)c(/C=C3\C=Nc4ccccc43)c(=O)nc2s1`: -38%; `CS(=O)(=O)c1nsc2nc(=O)c(/C=C3\C=Nc4ccccc43)c(N)n12`: -69.9%; `CCC(=O)Nc1ccc(C(=O)NCCCn2ccnc2)cc1`: 87.5%.
As to `CCCC(=O)NC(c1ccc(N(C)C)cc1)c1ccc2cccnc2c1O` (stereo not given), the activity change, negative = inhibition was 268%.
Next, `CC1=Nc2cccc3cccc(c23)N1C`: -10.4%; `Cc1nc(-c2cccc(N)c2)cs1`: -3.17%; `O=S(=O)(c1ccc(Cl)nc1)N1CCC(Cc2ccccc2)CC1`: -5.04%.
Under `CO/N=C/NC(=O)c1ccc([N+](=O)[O-])c(CS(=O)(=O)c2ccc(Cl)cc2)c1` stands 7.26%; under `Cc1nc([N+](=O)[O-])c(Br)n1CC(=O)c1ccc(Cl)cc1`, -18.7%; under `Cc1nn(C(C)C(=O)N/N=C/c2ccc(N(C)C)cc2)c(C)c1[N+](=O)[O-]` (stereo not given), -45.7%.
Under `COc1cccc(Oc2cn[nH]c2-c2ccc(O)cc2O)c1` stands -53.3%; under `COc1ccccc1-c1c(-c2ccc(O)cc2O)n[nH]c1C(F)(F)F`, 267%; under `Cc1cc(/C=C2\C(=N)N3N=CSC3=NC2=O)c(C)n1Cc1ccccc1`, -36.4%.
Regarding `Cn1nnnc1SCc1csc(Nc2ccccc2)n1`, the activity change, negative = inhibition was -51.7%.
For the compound `CCN1C(=O)/C(=C/N(C)C)c2ccccc21`, the activity change, negative = inhibition amounted to 14.1%.
With `Cc1ccc(-c2sc(-c3cccnc3)nc2CC(=O)O)cc1`, the activity change, negative = inhibition was -3.54%.
Under `CCCCC(=O)Nc1ccnc(-c2cccnc2)n1` stands 34%; under `Cc1ccc(-c2nc(-c3ccc(Cl)cc3)sc2CC(=O)O)c(C)c1`, -95.8%.
Turning to `O=C(Cc1cccs1)N/N=C\c1ccc(O)cc1`, the activity change, negative = inhibition is -96.8%.
Take `CN(C)c1cccc2c(/C=N/O)ccc(N(C)C)c12`: the activity change, negative = inhibition was found to be 3.9%.
On to `Cc1ccc(C(=O)Nc2cccc([N+](=O)[O-])c2)cc1S(=O)(=O)Nc1ccc(C(=O)O)cc1`, for which the activity change, negative = inhibition was -15%.
Consider `COc1cccc2sc(Nc3nnc(-c4ccccc4Cl)o3)nc12`, for which the activity change, negative = inhibition was -55.9%.
As for `Cc1noc(C(=O)N2CCN(c3ccccc3)CC2)c1Cl`, the activity change, negative = inhibition is -27.4%.
Under `Cc1onc(C(=O)N2CCN(c3ccccc3)CC2)c1[N+](=O)[O-]` stands -51.4%; under `c1ccc2c(c1)CC(N1CCCCC1)c1ccccc1N2` (stereo not given), -14.9%.
On to `C=CCNC(=O)c1ccccc1S(=O)c1ccccc1C#N` (stereo not given), for which the activity change, negative = inhibition was -6.74%.
Turning to `Nc1nc(CN2CCN(C(=O)c3ccco3)CC2)nc(Nc2cccc(Cl)c2)n1`, the activity change, negative = inhibition is -24.8%.
For `CN1CCN(S(=O)(=O)c2ccc(N)cc2)CC1`, the activity change, negative = inhibition was -29.3%.
Regarding `Brc1ccc(-c2ncc3ccccn23)cc1`, the activity change, negative = inhibition is -33.1%.
Turning to `Cc1nn(C)c(Sc2ccccc2N)c1[N+](=O)[O-]`, the activity change, negative = inhibition was -39.9%.
For `O=C(O)c1ccccc1CSC1=NCCS1`, the activity change, negative = inhibition was -98.5%.
With `O=[N+]([O-])c1ccc2c(c1)CNc1ccccc1O2`, the activity change, negative = inhibition was -57.2%.
For the compound `CC(=O)Nc1ccc(SC[C@H](CC(C)C)N2CCN(CC(C)C)CCC2=O)cc1`, the activity change, negative = inhibition worked out at 0.961%.
For the compound `O=C(O)c1ccc(-n2c(/C=C/c3cccc([N+](=O)[O-])c3)nc3ccccc3c2=O)cc1`, the activity change, negative = inhibition was -30.3%.
Under `CC1CCN(CCCNC(=O)c2ccc(CSCc3cccc(Cl)c3)o2)CC1` stands 26.9%; under `O=C(c1ccc(CS(=O)Cc2ccccc2Cl)o1)N1CCN(c2cccc(Cl)c2)CC1` (stereo not given), 45.7%; under `O=C(c1ccc(CS(=O)(=O)c2ccc(Br)cc2)o1)N1CCCC1`, 43.5%.
Turning to `COc1cccc(N2CCN(C(=O)c3cc(C)oc3C)CC2)c1`, the activity change, negative = inhibition is -48.7%.
With `COc1ccc(-c2coc3cc(O)ccc3c2=O)cc1O`, the activity change, negative = inhibition is -45.2%.
Regarding `COC(=O)c1c(-c2ccc(C)cc2)csc1N`, the activity change, negative = inhibition is -4.41%.
In the case of `COc1ccccc1C(=O)Nc1nc2nc(-c3ccccc3)cc(=O)n2[nH]1`, the activity change, negative = inhibition is -46.5%.
As for `Cc1oc(-c2ccccc2)cc1C(=O)Nc1cccc(C(=O)O)c1`, the activity change, negative = inhibition was -45.5%.
As to `Cc1cccc(C(=O)Nc2ccc(O)cc2)c1`, the activity change, negative = inhibition was -86.3%.
As for `Cc1cc(C)nc(NS(=O)(=O)c2ccc(NC(=O)Cc3ccccc3F)cc2)n1`, the activity change, negative = inhibition is -98.5%.
As to `c1ccc(CCCN2CCN(c3ccccc3)CC2)cc1`, the activity change, negative = inhibition was -9.66%.
Consider `COC(=O)c1ccc(NC(=O)CN2CCN(c3ccccc3)CC2)cc1`, for which the activity change, negative = inhibition was -30.3%.
As to `O=C(CCCC1=NS(=O)(=O)c2ccccc2N1)N1CCN(c2ccc(Cl)cc2)CC1`, the activity change, negative = inhibition was -50.1%.
Under `Cc1nc2nc(C)c(CCC(=O)N3CCN(c4ccccc4)CC3)c(C)n2n1` stands -54.1%; under `Cc1nn(-c2ccccc2)c2nc(-c3ccco3)cc(C(=O)O)c12`, -53.4%; under `COC(=O)c1ccc(CSc2nc3ccc(Cl)cc3[nH]2)o1`, -47.5%.
Next, `COC(=O)c1ccc(CSc2ncnc3c2nnn3-c2ccc(F)cc2)o1`: -6.9%.
As for `O=C1c2cc(O)c(O)cc2S(=O)(=O)C1c1ccccc1` (stereo not given), the activity change, negative = inhibition is -13%.
With `COc1ccc(-n2cnnc2SCc2cnc(-c3ccccc3)s2)cc1`, the activity change, negative = inhibition is -99.2%.
Under `Cc1nc2ccc(NC(=O)c3ccco3)cc2nc1C` stands -98.9%; under `Oc1ccc(C2C[C@H]3CC[C@@H]2C3)cc1O` (stereo not given in full), 0.253%; under `O=C(O)CCCN1C(=O)/C(=C\C(Cl)=C\c2ccccc2)SC1=S`, -28.9%.
Next, `CN(C)c1ccc(N2CC(C)(C)C2=O)cc1`: 9.24%.
Turning to `Cc1cccn2cc(-c3cccc(S(=O)(=O)N4CCCCC4)c3)nc12`, the activity change, negative = inhibition is -98.3%.
As for `Cc1cc(C)c2ccc(N)nc2c1O`, the activity change, negative = inhibition was -14.6%.
Consider `COc1cc(C)nc(Oc2ccc(/C=N/O)cc2)n1`, for which the activity change, negative = inhibition is -95.2%.
As to `CCN1CCN(C(=O)Nc2ccc(Cc3ccc(NC(=O)N4CCN(CC)CC4)cc3)cc2)CC1`, the activity change, negative = inhibition is -18.9%.
`COCc1nnc(NC(=O)c2ccc(S(=O)(=O)N3CCCc4ccccc43)cc2)o1`: the activity change, negative = inhibition is -34.2%.
As for `CCCC(O)(c1ccc(OC)cc1)C(CN(C)C)c1ccccc1` (stereo not given), the activity change, negative = inhibition was determined as 4.55%.
As for `Nc1ccccc1Nc1c(F)c(F)nc(F)c1Cl`, the activity change, negative = inhibition was -37.7%.
